# Assays:
# [1] = test system: Human papillomavirus type 1a protein E7 (residues 44-93); assay: small molecules binding HPV E7 44-93 – biochemical, small-molecule microarray, residues 44-93, 635 nm fluorescence, primary screen (AID 1108); conditions: fluorescence 635 nm, higher = more signal;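 further: E7 fragment applied at 1 µg/mL in TBST for 1 h at 4 C; score combines spot fluorescence with its signal to noise ratio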
# [2] = hepatitis C replication reporter changes, two-sided – Huh7 cells, luciferase reporter, HCV replication inhibitor project, primary screen (AID 1109); conditions: Huh7 HCV replicon luciferase reporter, 48 h; higher = more signal;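 further: huh7 hepatoma cells harbouring a luciferase neomycin HCV replicon reporter; luciferase luminescence as measure of HCV replicon replication; test concentration not given here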
# [3] = target: Left-right determination factor 2 (Homo sapiens) (UniProt O00292); assay: small molecules binding LEFTY2 protein – biochemical, small-molecule microarray, 635 nm fluorescence scan, primary screen (AID 1110); conditions: higher = more signal
# Chain of Left-right determination factor 2 (Homo sapiens) (O00292 whole entry, looked up): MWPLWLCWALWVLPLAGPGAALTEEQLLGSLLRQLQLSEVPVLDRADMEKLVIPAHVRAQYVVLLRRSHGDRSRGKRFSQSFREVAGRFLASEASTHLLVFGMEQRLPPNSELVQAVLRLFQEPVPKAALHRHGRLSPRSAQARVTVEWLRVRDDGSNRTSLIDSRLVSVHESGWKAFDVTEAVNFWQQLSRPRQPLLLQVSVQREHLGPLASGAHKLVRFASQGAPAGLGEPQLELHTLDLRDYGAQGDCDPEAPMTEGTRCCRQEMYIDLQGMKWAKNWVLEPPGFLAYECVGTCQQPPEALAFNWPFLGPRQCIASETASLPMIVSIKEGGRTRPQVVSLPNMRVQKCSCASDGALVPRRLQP
# [4] = target: Calmodulin-1 (Homo sapiens) (UniProt P0DP23); assay: small molecules binding calmodulin-1 with EGTA – biochemical, small-molecule microarray, Cy5-labelled CALM1, profiling panel (AID 1111); conditions: Cy5-CALM1 binding fluorescence, higher = more signal;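 further: labelled calmodulin applied in Tris saline Tween buffer holding calcium plus EGTA and DTT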
# [5] = target: Calmodulin-1 (Homo sapiens) (UniProt P0DP23); assay: small molecules binding Ca-loaded calmodulin-1 – biochemical, small-molecule microarray, Cy5-labelled CALM1, plus calcium, artefact control for SMM control-protein annotation, profiling panel (AID 1112); conditions: Cy5-CALM1 binding fluorescence, higher = more signal;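 further: score merges spot fluorescence with signal to noise from triplicate slides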
# [6] = probe aWnt5a binding to arrayed compounds – biochemical, biotinylated probe, 635/667 nm fluorescence, primary screen (AID 1113); conditions: small-molecule microarray, higher = more signal;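 further: score merges 667 nm fluorescence intensity with signal-to-noise per printed feature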
# [7] = probe aShh binding to arrayed compounds – biochemical, biotinylated probe, 635/667 nm fluorescence, primary screen (AID 1114); conditions: small-molecule microarray, higher = more signal;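 further: probe is biotin-labelled aShh protein from a stem cell growth factor screen; measures binding of labelled protein to compounds printed on the slide; score merges feature fluorescence at 667 nm with signal-to-noise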
# [8] = probe aNog binding to arrayed compounds – biochemical, biotinylated probe, 635/667 nm fluorescence, primary screen (AID 1115); conditions: small-molecule microarray, higher = more signal;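 further: probe is biotinylated aNog protein used at 0.15 µg/mL for 1 h at 4 C; z-score combines 667 nm fluorescence of each spot with its signal to noise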
# [9] = target: Torsin-1A-interacting protein 1 (Homo sapiens) (UniProt Q5JTV8); assay: compound microarray binding of lysate hLAP1 – cell lysate, small-molecule microarray, COS7 lysate, 635/667 nm fluorescence, primary screen (AID 1116); conditions: 635 nm fluorescence, higher = more signal
# Chain of Torsin-1A-interacting protein 1 (Homo sapiens) (Q5JTV8 whole entry, looked up): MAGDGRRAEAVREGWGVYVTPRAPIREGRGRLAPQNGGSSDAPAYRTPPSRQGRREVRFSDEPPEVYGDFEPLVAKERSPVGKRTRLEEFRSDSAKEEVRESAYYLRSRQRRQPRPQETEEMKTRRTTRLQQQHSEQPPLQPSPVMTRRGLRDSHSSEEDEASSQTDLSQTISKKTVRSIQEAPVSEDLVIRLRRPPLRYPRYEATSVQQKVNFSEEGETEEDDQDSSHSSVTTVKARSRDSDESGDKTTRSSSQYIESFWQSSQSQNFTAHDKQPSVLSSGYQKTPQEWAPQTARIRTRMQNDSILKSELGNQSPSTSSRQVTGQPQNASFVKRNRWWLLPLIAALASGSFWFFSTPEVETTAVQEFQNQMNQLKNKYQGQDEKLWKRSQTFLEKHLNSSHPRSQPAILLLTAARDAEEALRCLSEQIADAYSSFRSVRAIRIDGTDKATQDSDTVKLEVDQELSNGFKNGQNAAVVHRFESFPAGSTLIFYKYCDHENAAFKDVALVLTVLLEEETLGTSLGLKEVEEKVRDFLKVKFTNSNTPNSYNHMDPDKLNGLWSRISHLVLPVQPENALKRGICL
# [10] = target: Alpha-bungarotoxin (Bungarus multicinctus) (UniProt P60615); assay: compounds binding labelled alpha-BTX control protein – biochemical, small-molecule microarray, Alexa647 label, 635/667 nm fluorescence, artefact control for SMM control protein annotation, profiling panel (AID 1117); conditions: alpha-BTX-A647 binding fluorescence, higher = more signal
# Chain of Alpha-bungarotoxin (Bungarus multicinctus) (P60615 whole entry, looked up): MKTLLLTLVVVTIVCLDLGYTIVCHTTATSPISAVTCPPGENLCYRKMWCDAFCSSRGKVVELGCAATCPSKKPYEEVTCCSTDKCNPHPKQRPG
Structure (SMILES),composite z-score [1],z-score [2],composite z-score [3],composite z-score [4],composite z-score [5],composite z-score [6],composite z-score [7],composite z-score [8],composite z-score [9],composite z-score [10]
CC(CO)N1C(=O)[C@@H]2C3C(=O)OCCC/C=C\[C@H]3OC23C=CCN(CCN2CCOCC2)C(=O)[C@@H]13 (stereo not given in full),-0.201,-0.77,-0.0109,-0.514,-1.01,-0.152,0.0048,-0.272,-0.116,0.0654
Cc1ccc(S[C@]2(C(=O)O)CC(=O)N(Cc3ccccc3C(F)(F)F)[C@@H]2c2ccc(CO)cc2I)cc1,0.4,-1.26,-1.66,-0.633,-0.711,-0.12,-0.315,-0.322,-0.327,-0.247
COc1ccc([Si](C)(C)[C@@H]2[C@@H](CCO)O[C@]3(C(=O)N(Cc4cccc(N5CCOC5=O)c4)c4ccccc43)[C@H]2C)cc1,0.542,-4.17,0.133,1.37,0.924,-0.0704,0.0756,0.36,0.412,1.32
C=C(C(=O)CC[C@H](OC(C)=O)c1ccccc1OCCO)C(C)C,-0.949,-4.51,-0.343,-0.296,-1.33,-0.119,-0.352,-0.124,4.35,-0.423
COc1ccc([Si](C)(C)[C@H]2[C@H](CC(=O)N3CCC[C@H]3CO)O[C@@]3(C(=O)N(Cc4cccc(N5CCOC5=O)c4)c4ccccc43)[C@@H]2C)cc1,1.23,-2.44,1.05,-0.133,-0.834,-0.124,-0.0553,0.0258,0.368,1.58
O=C1NC(=O)C2C1C=CC(C(O)C1CC=CCC1)N2Nc1ccccn1 (stereo not given),-0.643,-0.268,0.571,-0.282,-0.589,-0.0643,-0.147,-0.0852,1.22,-0.29
COc1ccc([C@H]2OC[C@@H]3CCC(=O)N32)cc1,0.493,0.574,0.556,-0.313,-0.525,-0.18,0.0062,-0.324,0.493,-0.122
COC(=O)c1c(CC[C@@H](CO)NC(=O)N[C@@H](Cc2ccccc2)Cn2cc(-c3ccccn3)nn2)oc(C(=O)N2CCOCC2)c1C(=O)OC,-0.593,0.209,0.0348,-0.194,0.0715,-0.204,0.0796,0.151,0.167,0.0762
CN(C)CCCC[C@@H]1NC(=O)[C@H]2C[C@@H](C(=O)NCCCCCN)[C@@H](c3cccc(OCCO)c3)N2C1=O,0.474,0.0761,0.669,2.22,1.51,0.233,0.351,0.863,2.53,1.44
C=CC[C@]1(C(=O)NCc2ccccc2)N=C(c2ccc(OCCCO)cc2)O[C@H]1c1ccccc1CN=[N+]=[N-],1.42,-2.42,0.13,0.764,0.358,-0.001,-0.0146,-0.516,0.854,0.361
C=CC[C@]1(C(=O)N2CCOCC2)N=C(c2ccc(OCCCO)cc2)O[C@H]1c1ccccc1N=[N+]=[N-],1.47,-1.43,0.258,1.47,0.667,0.0839,0.308,1.76,1.9,0.92
COCCCNC(=O)[C@@H]1c2ccccc2C(=O)N(Cc2ccccc2)[C@H]1c1ccc(CO)cc1,0.364,-0.719,0.221,-0.448,0.004,0.0215,0.131,-0.69,1.32,-0.222
[N-]=[N+]=NCc1ccccc1C[C@@]1(C(=O)NCC(O)CO)N=C(c2ccc(OCCCO)cc2)O[C@@H]1c1ccccc1 (stereo not given in full),1.03,-1.41,-1.38,0.899,1.25,-0.0285,0.156,0.723,1.01,0.183
O=C1C2C=CC(C(O)C=Cc3ccc([N+](=O)[O-])cc3)N(Nc3ccccc3F)C2C(=O)N1c1ccccc1 (stereo not given),1.47,-0.969,0.458,1.27,0.362,0.0037,0.166,0.581,1.18,1.12
C#CCNCc1ccccc1,0.297,0.141,0.689,-0.389,-0.163,-0.213,-0.291,-0.213,0.195,0.34
C=C(/C(=C/C[C@H](OC(=O)c1ccncc1)c1ccc(OCCO)cc1)c1cc(C(=O)OC)ccc1OC)C(C)C,1.08,-0.939,0.17,0.959,-0.218,-0.128,0.111,0.108,0.296,1.72
CCOc1cc(C(O)C2C=CC3C(=O)N(c4ccccc4)C(=O)C3N2Nc2ccc(C(C)C)cc2)ccc1O (stereo not given),1.45,-0.517,-0.211,0.983,-0.0316,0.0433,-0.0119,1.2,-0.102,1.91
CC(C)[Si](C#CCCCC#N)(O[C@H](c1ccccc1)c1cn(Cc2cccc(Cl)c2)nn1)C(C)C,1.31,-1.7,0.634,-0.412,-0.745,-0.0977,-0.0553,-0.467,0.423,-0.0534
C=CCNC(=O)[C@H]1[C@@H]2C(=O)O[C@@H](c3ccccc3)[C@@H](c3ccccc3)N2[C@@H](c2ccc(O)cc2)[C@]12C(=O)Nc1ccc(C#CCCO)cc12,-0.336,0.142,0.185,-0.314,0.107,-0.124,0.0982,-0.161,-0.428,-0.503
C=C(/C(=C/C[C@H](OC(C)=O)c1ccc(OCCO)cc1)c1cc(C(=O)OC)ccc1OC)C(C)C,1.16,-1.19,0.323,1.17,0.116,-0.0721,-0.2,0.775,1.2,0.179
COC(=O)[C@@]1(Cc2ccc(OC)cc2)[C@H]2c3cc(C(=O)N(C)C)n(Cc4ccc(C(F)(F)F)nc4)c3C[C@H]2CN1C(=O)c1ccccc1,0.714,-0.657,-0.0595,0.705,0.199,0.17,0.413,0.18,1,-0.173

# — PubChem BioAssay
